LYPLA1 counter: counter-screen for PME1 inhibitors: inhibitors of human LYPLA1; actives 0.16% (n = 320,000); inhibition, % at 5.9 µM; recombinant LYPLA1, FP-Rh probe fluorescence polarization; O75608;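 active = inhibition above the mean of all tested compounds plus 3 SD, set per campaign, cut at about 14% in these data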;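 note: inhibitors block serine hydrolase probe labeling of LYPLA1 so polarization falls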
PAFAH2 FP inh: inhibitors of human PAFAH2 | Q99487 | recombinant PAFAH2, FP-rhodamine activity probe, fluorescence polarization | inhibition, % at 3.39 µM | actives 0.99% (n = 340,000) | AID 492956;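 active = inhibition above the mean over all tested compounds plus 3 SD, cut at about 30% in these data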;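 note: inhibitors block probe labeling of enzyme so polarization drops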
PAFAH1B2 inh: inhibitors of human PAFAH1B2 | P68402 | recombinant PAFAH1B2, FP-rhodamine activity probe, fluorescence polarization | inhibition, % at 3.39 µM | actives 1.2% (n = 340,000);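 active = inhibition above the mean of all tested compounds plus 3 SD, cut at about 24% in these data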
Target sequence (P68402 whole entry, looked up): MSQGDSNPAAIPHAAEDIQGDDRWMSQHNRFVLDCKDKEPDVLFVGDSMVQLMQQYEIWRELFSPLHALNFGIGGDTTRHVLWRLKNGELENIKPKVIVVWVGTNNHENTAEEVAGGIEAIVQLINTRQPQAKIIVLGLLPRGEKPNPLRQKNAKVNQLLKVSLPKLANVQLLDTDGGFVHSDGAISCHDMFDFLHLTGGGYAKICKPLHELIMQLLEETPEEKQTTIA
PAFAH1B3 inh: blocks human PAF acetylhydrolase 1B catalytic subunit 3 | Q15102 | recombinant PAFAH1B3, FP-rhodamine probe, fluorescence polarization | inhibition, % at 3.39 µM | actives 0.28% (n = 340,000) | AID 492972;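 active = inhibition above the screen-wide average of all tested compounds plus 3 SD, cut at about 25% in these data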
pPAFAH FP inh: pPAFAH (human) enzyme inhibition. actives 1.5% (n = 330,000). inhibition, % at 3.39 µM. Q13093. recombinant pPAFAH, FP-rhodamine probe fluorescence polarization;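 active = inhibition above the mean inhibition across the screen plus 3 SD, cut at about 25% in these data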;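 note: inhibitors block binding of the rhodamine activity-based probe so polarization drops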
LYPLA2 counter: counter-screen for PME1 inhibitors: inhibitors of human LYPLA2 | recombinant LYPLA2, FP-Rh probe fluorescence polarization | actives 0.38% (n = 320,000) | inhibition, % at 5.9 µM | O95372;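 active = inhibition above the screen-wide mean plus 3 SD, limit set per campaign, cut at about 26% in these data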
Target sequence (O95372 whole entry, looked up): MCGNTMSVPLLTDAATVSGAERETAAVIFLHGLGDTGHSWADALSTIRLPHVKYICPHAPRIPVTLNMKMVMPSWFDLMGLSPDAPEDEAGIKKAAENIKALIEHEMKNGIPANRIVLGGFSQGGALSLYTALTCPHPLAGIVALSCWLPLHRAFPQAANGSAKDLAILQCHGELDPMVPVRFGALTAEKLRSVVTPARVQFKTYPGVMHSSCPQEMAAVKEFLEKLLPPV
Numbers stand for hits; – = inactive; · = no result given. Most compounds without a hit are left out; they make up all but 2.9% or so of the library.

SMILES	LYPLA1 counter	PAFAH2 FP inh	PAFAH1B2 inh	PAFAH1B3 inh	pPAFAH FP inh	LYPLA2 counter
O=C(O)c1cccc(N2C(=O)CSC2c2ccccc2)c1 (stereo unspecified)	–	–	27	–	–	–
O=C(COC(=O)C12CC3CC(CC(O)(C3)C1)C2)Nc1ccccc1OC(F)F	–	–	–	–	–	–
CCN(CC)CCn1c(NCc2cccc(OC)c2OC)nc2ccccc21	–	–	–	–	–	–
COc1cccc(S(=O)(=O)Nc2ccc(C(=O)N3CCCCCC3)cc2)c1	–	–	–	–	–	–
Fc1ccc(CSc2nnc(-c3cnccn3)n2Cc2ccco2)cc1	–	–	–	–	–	–
Cc1cc(S(=O)(=O)NCC(c2ccccc2)c2ccccc2)ccc1-n1cnnn1	–	–	–	–	–	–
Cc1ccc(S(=O)(=O)/N=C2\C=C(Nc3cccc(C(=O)O)c3)C(=O)c3ccccc32)c(C)c1	–	58.5	29.7	62.5	27.5	–
Cc1ccc(C)c(NC(=S)NCCSc2ccc(Cl)cc2)c1	–	–	37.2	–	–	–
CC1=C(C(=O)OC2CCCCCCC2)C(c2ccc(O)cc2)NC(=O)N1 (stereo unspecified)	–	–	24.9	–	–	–
Clc1ccccc1/C=N/N1CCN(Cc2ccccc2)CC1	–	–	–	–	–	–
Cn1cccc1-c1cc(C(=O)N/N=C/c2cc(Br)ccc2O)[nH]n1	–	–	–	–	30	–
CCOc1ccc(NS(=O)(=O)c2cc3c4c(c2)CCN4C(=O)CC3)cc1	–	–	–	–	24.9	–
CC(C)(C)CC(=O)N[C@@H](Cc1ccccc1)c1nc2ccccc2[nH]1	–	–	–	–	–	–
Cc1cc(/C=C2/NC(=O)NC2=O)c(C)n1-c1ccccn1	–	–	–	–	–	–
Nc1ncccc1C(=O)OCC(=O)N1CCN(S(=O)(=O)c2ccc(Cl)cc2)CC1	–	–	24.2	–	–	–
COc1cccc(CNC(=O)CCn2ccc3cc(S(=O)(=O)N4CCC(C)CC4)ccc32)c1	–	–	24.7	–	–	–
COc1ccc(Oc2coc3cc(OC(=O)N4CCOCC4)ccc3c2=O)cc1	–	–	–	–	34	–
CCOC(=O)CSc1nc(C)c2cc(OC)ccc2n1	–	–	–	–	–	–
O=C(c1cc2ncc(CCCl)cn2n1)N1CCCCCC1	–	–	–	–	–	–
CCOC(=O)N1CCC(NC(=O)c2ccc(CS(=O)(=O)c3c(Cl)cccc3Cl)o2)CC1	–	–	–	–	–	–
Cc1ccccc1C1CC(=O)Oc2cc(O)ccc21 (stereo unspecified)	·	40.1	33.7	40.6	32.0	·
CC(=O)c1ccc(OCC(O)CN2CCN(CC(O)COc3ccc(C(C)=O)cc3)CC2)cc1 (stereo unspecified)	–	–	–	–	–	–
Cn1c(=O)oc2cc(S(=O)(=O)Nc3ccc(F)cc3)ccc21	–	–	–	–	26	–
CCCN(CCC)c1nc(Cl)nc(NCc2ccco2)n1	–	–	–	–	26	–
COc1ccc2c(c1)sc(N)[n+]2Cc1cc(C)cc2cccnc12	–	–	–	–	–	–
SMILES	LYPLA1 counter	PAFAH2 FP inh	PAFAH1B2 inh	PAFAH1B3 inh	pPAFAH FP inh	LYPLA2 counter
O=C(CCCN1C(=O)/C(=C/c2ccccc2Cl)SC1=S)NNC(=O)c1ccccc1	–	–	–	–	32.1	–
O=C(O)CN1C(=O)C2C3CC(C2C1=O)C1C(c2ccc(F)cc2)c2sc(=O)[nH]c2SC31 (stereo unspecified)	–	–	54.4	–	–	–
O=C(CSc1nc(O)cc(=O)n1-c1ccccc1)c1ccc(Br)cc1	–	–	–	–	25	–
Cc1ccc(-c2cc(C(F)F)nc(NCc3cccnc3)n2)cc1	–	–	–	–	25.6	–
CC(NS(=O)(=O)c1ccc2c(c1)OCCO2)c1ccccc1 (stereo unspecified)	–	–	27.1	–	–	–
Cc1cnc(C(=O)OCc2ccc(Br)cc2)cn1	–	–	–	–	–	–
CCC(=O)Nc1cccc(C2=NOC3(C2)C[C@@H](C(N)=O)N(C(=O)CC(c2ccccc2)c2ccccc2)C3)c1 (stereo partly specified)	–	–	–	–	–	–
CCCn1nnc(NC(=O)Cc2ccc(Cl)cc2)n1	–	–	27	–	–	–
CCc1ccc(/C=C2\SC(=S)N(CCCC(=O)Nc3ccccn3)C2=O)cc1	–	–	–	–	–	–
O=C(NCCCN1CCN(c2cccc(Cl)c2)CC1)c1ccc(N2CCCC2=O)cc1	–	–	–	–	–	–
O=c1oc2c(-c3cccc(F)c3)cc(O)cc2s1	–	–	–	–	27	–
Cc1ccc(C(=O)N2CCCCCC2)cc1S(=O)(=O)Nc1ccccc1	·	–	–	–	·	·
O=C(COC(=O)C12CC3CC(CC(Br)(C3)C1)C2)Nc1cccnc1Cl	–	–	32	–	–	–
COc1cc(/C=C2/C(=N)N3N=C(CC(=O)N4CCOCC4)SC3=NC2=O)ccc1OC(C)c1ccccc1 (stereo unspecified)	–	–	27.9	–	–	–
O=C1NN(c2ccccc2)C(=O)/C1=C/c1ccc(Sc2ccc(Cl)cc2)o1	–	–	28.7	–	–	–
O=C1C=C(Nc2ccccc2)C(=O)c2ccccc21	–	–	–	–	–	–
Cc1nc(C)c(C(=O)OCC(=O)NCCc2ccc(S(N)(=O)=O)cc2)s1	–	–	–	–	–	–
Cc1ccc(Cc2cnc(N3C(=N)SC(C)C3=O)s2)cc1 (stereo unspecified)	–	–	75	–	25	–
O=C(COC(=O)c1cc(-c2ccco2)nc2ccccc12)NCc1ccccc1	–	–	–	–	34.2	–
CN(C(=O)COC(=O)c1ccc(Cl)nc1)c1c(N)n(Cc2ccccc2)c(=O)[nH]c1=O	–	–	–	–	–	–
O=S(=O)(NC(CO)Cc1ccccc1)c1ccc(Br)cc1F (stereo unspecified)	·	–	29	–	·	·
CC1c2[nH]c3ccccc3c2C[C@H]2C(=O)N(CCCN(C)C)CC(=O)N12 (stereo partly specified)	–	–	–	–	–	–
CCOc1ccc(Br)cc1C1=NN(C(C)=O)C(c2ccc([N+](=O)[O-])s2)O1 (stereo unspecified)	·	39	–	–	·	·
c1ccc(CN2CCN(c3nc(N4CCOCC4)c4ccccc4n3)CC2)cc1	–	–	–	–	–	–
Cc1ccn(CC(=O)NC2CCCN(Cc3ccc(CC(C)C)cc3)C2)n1 (stereo unspecified)	–	–	–	–	–	–
SMILES	LYPLA1 counter	PAFAH2 FP inh	PAFAH1B2 inh	PAFAH1B3 inh	pPAFAH FP inh	LYPLA2 counter
Cc1cccc(NC(=O)c2cccc(NS(=O)(=O)c3ccc(Cl)cc3)c2)c1	–	–	–	–	–	–
COc1ccc2nc(NC(=O)c3cc(C)oc3C)sc2c1	–	–	–	–	–	–
C[C@H](OC(=O)NCc1ccc(C(F)(F)F)cc1)[C@@H]1O[C@@]2(C)CCC[C@@H]1O2	–	–	25.0	–	–	–
COc1ccccc1C(=O)Nc1ccc(N2CCN(Cc3ccccc3)CC2)cc1	–	–	–	–	–	–
COc1ccccc1CNC(=O)N1CCN(S(=O)(=O)c2ccc(Cl)cc2)CC1	–	–	30	–	–	–
N#Cc1nc(COc2cccc(Cl)c2)oc1NCCN1CCOCC1	–	–	–	–	–	–
COc1ccc(CCN2CC(C(=O)NCCc3ccc(C)cc3)CC2=O)cc1OC (stereo unspecified)	–	–	–	–	29	–
